# The list is not random: actives were taken first. Their share in the collection is about 19%.
# DT40 TDP1 CPT – DT40-hTDP1 cell growth loss with CPT; chicken DT40 Tdp1-/-;hTDP1 cells + 20 nM CPT, ATP luminescence, 48 h; Potency, µM (titrated, usually from 46.2 µM), inactives show top-dose activity change, negative = growth inhibition, most hits filed as inhibitors; actives 12% (n = 420,000); AID 686979; also: potency is read from the fitted curve at half-maximal effect; % is scaled to controls: 0 for no effect and ±100 for the full control effect; nearly all actives have a fitted effect of over 55% in size
#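 Cell growth measured by CellTiter-Glo luminescence after a minimum 48 h, 37 C compound exposure with 20 nM CPT in Tdp1-knockout DT40 cells stably expressing hTDP1, seeded 400/well; qHTS titration format.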
# S-ASM inh – inhibitors of human secretory acid sphingomyelinase | P17405 | placental ASM, HMU-PC fluorogenic substrate, 60 min | Potency, µM (series often up to 57.5 µM), inactives show at the highest dose activity change, negative = inhibition, hits mostly inhibitors | actives 0.006% (n = 340,000); also: potency is read from the fitted curve at half-maximal effect
# Target sequence (P17405 47-631 limits assumed): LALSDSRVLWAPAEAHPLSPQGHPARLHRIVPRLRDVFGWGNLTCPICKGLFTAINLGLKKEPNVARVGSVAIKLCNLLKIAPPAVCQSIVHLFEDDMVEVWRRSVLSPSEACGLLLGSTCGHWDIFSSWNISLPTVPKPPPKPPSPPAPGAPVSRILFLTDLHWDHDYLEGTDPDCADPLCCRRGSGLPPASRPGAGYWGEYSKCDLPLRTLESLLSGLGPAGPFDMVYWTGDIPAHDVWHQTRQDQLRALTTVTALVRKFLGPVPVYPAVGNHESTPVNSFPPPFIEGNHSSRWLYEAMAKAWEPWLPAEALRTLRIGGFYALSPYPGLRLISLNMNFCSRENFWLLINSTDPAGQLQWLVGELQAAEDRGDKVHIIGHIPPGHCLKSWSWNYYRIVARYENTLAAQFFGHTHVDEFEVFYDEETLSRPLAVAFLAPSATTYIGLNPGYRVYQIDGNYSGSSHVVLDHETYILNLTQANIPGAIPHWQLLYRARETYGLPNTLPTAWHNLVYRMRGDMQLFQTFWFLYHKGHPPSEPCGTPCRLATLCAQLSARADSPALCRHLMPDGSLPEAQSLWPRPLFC
#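 Human placenta-derived ASM enzyme was preincubated with compound for 10 minutes at room temperature, then given fluorogenic substrate HMU-PC0 (9 uM final) for 60 minutes at 37 °C; a pH 10 stop preceded fluorescence reading at Ex 386/Em 447 nm.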
# HepG2 tox – counter-screen for TGF-b inhibitors: cytotoxicity in HepG2 cells | HepG2 CAGA-GFP viability, ATP luminescence, 18 h | Potency, µM (doses to about 46.1 µM), inactives show at the highest dose activity change, negative = cytotoxicity, most hits filed as cytotoxic | actives 0.76% (n = 410,000); also: potency is read from the fitted curve at half-maximal effect
#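 CellTiter-Glo luminescence gave cytotoxicity after 18 hours at 37 degrees C. The cells were HepG2 CAGA-GFP in 1% FBS DMEM, stimulated with 500 pg/mL TGF-beta after compound addition. %Activity was normalised to no-cell wells (complete cell-killing) and DMSO (no toxicity), and curves were fitted and classified.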
# TDP1 cell noCPT – qHTS for Inhibitors of human tyrosyl-DNA phosphodiesterase 1 (TDP1): qHTS in cells in absence of CPT. Potency, µM (highest dose often 46.2 µM), for inactives: top-dose activity change, negative = growth inhibition, actives largely listed as inhibitors. AID 686978, 2013. actives 15% (n = 420,000). DT40 Tdp1-/- hTDP1 cells, no CPT, ATP luminescence, 48 h; also: potency is read from the fitted curve at half-maximal effect; % is scaled to controls: 0 for no effect and ±100 for the full control effect; nearly all actives have a fitted effect of over 55% in size
#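 Camptothecin absent (DMSO only). Human TDP1-complemented DT40 knockout cells, 400 cells/well, 37 °C for minimum 48 hr; ATP measured via CellTiter-Glo, 30 min dark incubation, luminescence.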
# TGFb inhibitor – TGF-b pathway inhibition. AID 588855. actives 1.2% (n = 410,000). HepG2 CAGA-GFP TGF-b/SMAD3 reporter, GFP fluorescence, 18 h; TGF-beta stimulated, 500 pg/mL final. Potency, µM (highest dose often 46.1 µM), inactives show at the highest dose activity, negative = inhibition, usual class: inhibitors; also: potency is read from the fitted curve at half-maximal effect; % is scaled to controls: 0 for no effect and ±100 for the full control effect; nearly all actives have a fitted effect of over 65% in size
#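 GFP signal (ex488/em500-530) from TGF-beta-stimulated HEPG2 CAGA-GFP cells, 500 pg/mL final, 18 h at 37 degrees C in DMEM plus 1% FBS, normalized to unstimulated and DMSO-stimulated controls.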
# IL-1B inflam inh – inflammasome signaling inhibition, IL-1 beta readout | THP-1 LPS/ATP IL-1B secretion, AlphaLISA, 16 h; active compounds read low | activity change, % at 57.5 µM | actives 4.7% (n = 360,000); in the data active = activity change below about -50%; inconclusive = mostly about -30% to -49%; also: % is scaled to controls: 0 for no effect and ±100 for the full control effect
#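 Secreted IL-1B measured by AlphaLISA bead assay after 16 h compound exposure of THP-1 cells; compounds (final up to 57.5 uM) added 1 h before LPS (250 ng/mL) and ATP (1.25 mM) stimulation; lower signal means less secretion.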
# * = called active by the depositor; i = inactive; ? = inconclusive; · = no result shown; [ ] = another dose, or the depositor's remark. Unless noted, calls follow the shape of the dose curve; as a rule, active = well fitted curve in the direction sought with a large enough effect; inconclusive = small, poorly fitted or top-dose-only effect, or another doubt; inactive = no such curve, though single readings can be large; an effect the other way counts as inactive or inconclusive.
SMILES,DT40 TDP1 CPT,S-ASM inh,HepG2 tox,TDP1 cell noCPT,TGFb inhibitor,IL-1B inflam inh
COc1ccc(OC)c2sc(N(CCN(C)C)C(=O)/C=C/c3cccs3)nc12,?,-21%,16µM*,?,?,-103*
Cc1ccc(S(=O)(=O)N2C[C@@H](C)[C@]3(C2)[C@H](O)[C@H](OC(=O)NCc2ccco2)C[C@H]2C(=O)N(c4ccccc4)C(=O)[C@H]23)cc1,-1%,·,6%,-1%,13%,-9
CCCCOc1cccc(C(=O)N(Cc2ccc(C)o2)c2ccccn2)c1,15µM*,·,-25%,9.2µM*,?,·
CCOc1ccccc1NC(=O)CN(CCc1ccccc1)S(=O)(=O)c1ccc(C)cc1,?,·,-16%,16µM*,-23%,·
Cc1nc(Cl)cc(N/N=C/c2ccc(O)cc2O)n1,?,0%,-18%,21µM*,-8%,-3
CC(OC(=O)c1cccc(-n2cnnn2)c1)C(=O)c1ccccc1 (stereo not drawn),10%,-2%,6%,-2%,1%,11
Cc1nc(CS(=O)(=O)c2ccc(Cl)cc2)sc1C(=O)O,5%,13%,-1%,-6%,1%,8
COc1ccc(NC(=O)c2cc(-c3ccc(F)cc3OC)n[nH]2)c(OC)c1,16µM*,·,-16%,15µM*,27%,·
COc1ccc(CCC(=O)Nc2cccc(S(=O)(=O)N3CCOCC3)c2)cc1OC,15µM*,0%,-5%,?,5%,-11
CCOc1ccc(OCC)c(NC(=O)CN2CCN(c3cccc(C)c3)CC2)c1,23µM*,-5%,-16%,16µM*,-15%,22
COc1ccc(-c2ccc(CN3C(C)C(=O)N(Cc4cn(CC5CCCCC5)nn4)CCS3(=O)=O)cc2)cc1 (stereo not drawn),15µM*,·,-16%,10µM*,-4%,5
O=C(CSCc1nc2ccccc2[nH]1)N1CCN(c2ccc(F)cc2)CC1,23µM*,13%,-25%,18µM*,-20%,?
Cc1ccc(O)c(NC(=S)NC(=O)/C=C/c2ccco2)c1,7.3µM*,-3%,-12%,6.5µM*,-13%,-7
Cc1cc(C(=O)CSc2nc(N)cc(N)n2)c(C)n1-c1cccc(C(F)(F)F)c1,23µM*,-1%,-4%,?,-18%,-11
Cn1c(=O)c2cc(NC(=O)Cc3cccc4ccccc34)ccc2n1-c1ccccc1,16µM*,·,4%,21µM*,11%,30
CCOC(=O)C1(C)NC(c2ccccc2F)C2C(=O)N(c3cccc(C(C)=O)c3)C(=O)C21 (stereo not drawn),23µM*,-3%,9%,18µM*,-3%,13
CCOc1ccccc1/C=C/c1onc(C)c1S(=O)(=O)N1CCC(C(=O)NC)CC1,?,28%,-2%,?,3%,27
CC(=O)Nc1ccc(-c2ccnc3c2CC(C(=O)Nc2cccc(C(F)(F)F)c2)O3)cc1 (stereo not drawn),23µM*,·,1%,-73%,?,-2
CCC1CN(Cc2cn[nH]c2-c2ccc(OC)cc2)Cc2cc(OC)ccc2O1 (stereo not drawn),-4%[9.04 µM],·,·,?,·,·
c1cnc(N2CCN(c3ncc4c(n3)CCNC4)CC2)nc1,16%,·,-2%,0%,-17%,·
CC(=O)Nc1ccc(OCc2ccc(S(=O)(=O)Cc3ccccc3)cc2)cc1,-10%,4%,-15%,?,-19%,13
FC(F)(F)c1ccccc1-c1nc(N2CCNCC2)c2ccccc2n1,?,·,·,-14%,·,·
COc1ccc(N2CCN(S(=O)(=O)c3ccc4c(c3)CCCN4C(C)=O)CC2)cc1,16µM*,·,0%,?,2%,·
Cc1nc2cc(NC(=O)[C@@H]3C[C@@H](Sc4ccccn4)CN3C3CCCCCC3)ccc2s1,15%[9.04 µM],·,·,1%,·,·
CCOc1ccccc1/C=C/c1onc(C)c1S(=O)(=O)N1CCC(C(=O)N2CCCCC2)CC1,16µM*,·,8%,21µM*,?,·
SMILES,DT40 TDP1 CPT,S-ASM inh,HepG2 tox,TDP1 cell noCPT,TGFb inhibitor,IL-1B inflam inh
O=c1cc(CN2CCN(S(=O)(=O)c3cccc(Cl)c3)CC2)c2ccc(O)cc2o1,?,i,-6%,18µM*,0%,1
CCCOC(=O)c1cccc(NC(=O)COc2ccc([N+](=O)[O-])cc2)c1,18µM*,·,3%,23µM*,-15%,-8
OC1(c2ccc(OC(F)F)cc2)CSC(=Nc2cccnc2)N1Cc1ccco1 (stereo not drawn),-76%,0%,-21%,-88%,-17%,-77*
Cc1ccc(CNC(=O)c2ccc(-n3cccc3)cc2)cc1,-13%,19%,3%,-11%,0%,27
CCCSCCCNC(=O)c1ccc2c(c1)sc1nc(-c3ccc(OCC)cc3)cn12,?,·,2%,?,-3%,·
O=C(CSc1nnc2ccc(-c3cccnc3)nn12)Nc1cccc(F)c1,-16%,·,-1%,-15%,-2%,-5
CCNc1ccc(Br)cc(C(=O)/C=C/c2c(Cl)cccc2Cl)c1=O,5.2µM*,?,-50%,4.6µM*,35%,-96*
CC(=N)c1c(O)c2ccccc2oc1=O,-7%,4%,-2%,14%,6%,?
COc1ccc(NC(=O)CSc2nc3ccccc3c(=O)n2CCC(=O)NC2CCCCC2)c(OC)c1,-3%,·,1%,-5%,-2%,·
CC(C)[C@H](NC(=O)NCc1ccc(F)cc1)C(=O)O,4%,3%,11%,-4%,3%,5
Cc1oc(-c2ccc(Cl)cc2)nc1CN1CCCC(C(=O)NCCc2ccccc2)C1 (stereo not drawn),8.2µM*,·,-21%,5.8µM*,7.1µM*,·
COc1cc(OC)cc(C(=O)/C=C2\Sc3ccccc3N2C)c1,-2%,31%,-2%,0%,-1%,-26
CC1=C(C(=O)N(C(C)C)C(C)C)CC(CC(=O)NCC2CCCCC2)C(=O)N1Cc1ccc(C(C)(C)C)cc1 (stereo not drawn),19µM*,·,·,19µM*,·,·

# From PubChem
